Screening data deposited in PubChem BioAssay by National Center for Advancing Translational Sciences (NCATS).
Compounds with a hit are over-represented: about 4.6% of the library has one in this group of screens.
D1 agonist: Allosteric Agonists of the Human D1 Dopamine Receptor: qHTS. AID 504660, 2011. actives 1% (n = 360,000). activation, % at 2 µM. HEK293 T-REx D1 cells, calcium flux, agonist mode; further: 0% is about no effect
Target sequence (P21728 whole entry, looked up): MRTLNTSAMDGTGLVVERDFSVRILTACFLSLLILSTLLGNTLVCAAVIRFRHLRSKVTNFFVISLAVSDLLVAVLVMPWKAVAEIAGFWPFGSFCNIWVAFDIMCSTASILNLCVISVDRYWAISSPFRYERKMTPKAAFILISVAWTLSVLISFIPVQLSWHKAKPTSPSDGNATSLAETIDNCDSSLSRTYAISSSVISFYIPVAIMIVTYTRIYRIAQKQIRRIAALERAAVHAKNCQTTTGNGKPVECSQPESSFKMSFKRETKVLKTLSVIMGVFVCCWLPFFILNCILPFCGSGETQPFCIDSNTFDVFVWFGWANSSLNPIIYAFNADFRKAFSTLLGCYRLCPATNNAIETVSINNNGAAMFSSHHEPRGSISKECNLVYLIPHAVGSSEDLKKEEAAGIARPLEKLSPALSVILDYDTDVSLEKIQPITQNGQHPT
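Inducible HEK293 T-REx D1 cells, force-coupled to calcium signalling, were plated at 4000 cells/well with tetracycline and held overnight at 30 C. After no-wash calcium dye loading, compound-evoked calcium rise over 180 s flagged agonists.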
D1 PAM: Potentiators of Human D1 Dopamine Receptor: qHTS | D(1A) dopamine receptor (Homo sapiens), P21728 | HEK293 TREx D1 cells, calcium flux, dopamine EC20 potentiation | potentiation, % at 10 µM | actives 0.036% (n = 360,000); in the data active means potentiation above about 30%; further: 0% is about no effect
TRHR PAM: qHTS for Small Molecule Agonists and Allosteric Enhancers of Human TRH Receptor: Primary Screen for Enhancers; AID 493056, 2011; enhancement, % at 2 µM; TRHR cells, fluo-8 calcium fluorescence, EC20 TRH enhancement; actives 0.66% (n = 360,000); Thyrotropin-releasing hormone receptor (Homo sapiens), P34981; in the data active means enhancement above about 30%; further: 0% is about no effect
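Enhancer read-out: after compound pinning and an initial kinetic agonist-mode read, an EC20 of TRH (10 nM final) was injected and fluo-8 calcium signal (Ex 480/Em 530) followed at 1 s/cycle for 100 cycles in TRHR-expressing cells.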
TRHR agonist: qHTS for Small Molecule Agonists and Allosteric Enhancers of Human TRH Receptor: Primary Screen for Agonists; Thyrotropin-releasing hormone receptor (Homo sapiens), P34981; TRHR cells, calcium flux fluo-8, FDSS agonist mode; activation, % at 2 µM; actives 0.18% (n = 360,000); further: 0% is about no effect
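In this calcium-flux screen, cells bearing human TRHR are dye-loaded with fluo-8, baselined for 10 cycles, then exposed to library compounds; positive kinetic calcium responses during the agonist phase mark hits, with TRH as control.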
D1 antagonist: Antagonist of Human D 1 Dopamine Receptor: qHTS. HEK293 TREx D1 cells, calcium flux, dopamine EC80; stronger effect = lower value. activity change, negative = inhibition, % at 10 µM. actives 3.2% (n = 360,000); in the data active means activity change below about -30%; further: on the % scale 0 is the no-effect control and ±100 the full control effect
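After overnight tetracycline induction at 30 C, force-coupled D1 HEK293 cells took up a no-wash calcium dye at room temperature. Compounds were added and monitored 180 s, and the response to EC80 dopamine was then recorded.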
* marks the source's active call; other numbers are inactive results. Unless noted, no stated cut-off is given here; in the data, active means activation above about 30%; inactive means the rest.

SMILES | D1 agonist | D1 PAM | TRHR PAM | TRHR agonist | D1 antagonist
O=C(CNc1cc(S(=O)(=O)N2CCCC2)ccc1OCC(F)(F)F)Nc1ccc(SC(F)F)cc1 | 11 | -8 | -8 | 1 | -51*
CC(C)(Oc1ccc(Cl)cc1)C(=O)NCc1ccco1 | 0 | 0 | 2 | -1 | 0
C/C(N)=C(/C#N)C(=O)CSc1nnnn1-c1ccccc1 | 2 | 0 | 1 | 0 | 0
O=C(NC1CC1)c1c[nH]c2ccc(S(=O)(=O)Nc3cccc(C(F)(F)F)c3)cc2c1=O | 3 | 6 | 40* | 1 | 1
O=C(NCCc1ccccc1)c1cc2sccc2n1Cc1ccc(F)cc1 | 8 | -3 | -7 | 0 | -31*
CCc1ccc(NCc2cccn2-c2nnc(N3CCCCCC3)s2)cc1 | 0 | 2 | 8 | 0 | -31*
Cc1cc(Br)ccc1NCc1ccccn1 | 0 | 6 | 6 | 0 | -56*
CC1=C(C(=O)Nc2ccc(Cl)cc2)C(CC(C)C)n2nc(SCc3ccccc3C)nc2N1 (stereo unspecified) | 2 | -2 | 1 | 1 | -3
Cc1nnc2n(c1=O)C(CS(=O)(=O)c1ccc3ccccc3c1)CS2 (stereo unspecified) | -1 | 1 | 33* | 0 | -10
COc1cc(Cl)c(C)cc1NC(=O)c1cc2c(s1)-c1c(C)cccc1OC2 | -1 | -4 | -17 | 0 | 8
Cc1ccc(NC(=O)CCNS(=O)(=O)c2ccc(Br)s2)cc1 | 0 | 6 | 4 | -1 | 7
COc1c(O)cc2oc(-c3ccc(O)cc3)cc(=O)c2c1O | 2 | -7 | -2 | -1 | -21
COc1ccc(-c2cc(C(=O)N3CCCC(C(F)(F)F)C3)c3ccccc3n2)cc1OC (stereo unspecified) | 3 | 5 | 2 | 1 | 13
Cn1cc(C(=O)NCc2ccc(F)cc2)cn1 | -3 | -2 | -2 | 0 | 8
Cc1cccc(NS(=O)(=O)c2cccc(C(=O)Nc3cccc(C(=O)O)c3)c2)c1 | 9 | 6 | 0 | 0 | -22
Cc1cn2c(=O)cc(COc3ccccc3NC(=O)c3ccccc3C)nc2s1 | -1 | -1 | 4 | 0 | -14
CCOC(=O)c1c(C)[nH]c(C(=O)CN2C(=O)NC3(CCCC3)C2=O)c1C | 2 | 0 | 2 | 0 | 29
O=C(c1ccc(F)cc1)C1CCN(C(=S)NCC2CCCO2)CC1 (stereo unspecified) | 16 | 1 | -4 | 0 | -35*
Clc1ccc2c(c1)CNc1c(ncnc1N1CCOCC1)O2 | 3 | -9 | 0 | -1 | -43*
COC(=O)c1ccccc1NC(=O)CSc1n[nH]c(CC(C)C)n1 | 2 | -3 | -5 | 2 | -4
N#CC1=C(N)C(C#N)(C#N)C(c2cccnc2)C2CCCC=C12 (stereo unspecified) | 4 | -3 | 0 | 2 | -30*
Cc1ccc(Cn2nc(C)c(NC(=O)C3(C)CC3(Br)Br)c2C)cc1 (stereo unspecified) | 0 | -4 | 6 | 0 | -38*
O=C(CSc1nc(=O)[nH]c2c1CCCC2)Nc1cc(C(F)(F)F)cc(C(F)(F)F)c1 | -1 | -4 | 0 | 0 | 7
O=C(O)COn1c(-c2ccccc2)nc2ccc(Cl)cc21 | 1 | -4 | -4 | 0 | -8
COc1ccc(OCCCC(=O)OC(C)C(=O)Nc2ccc(C)cc2)cc1 (stereo unspecified) | 5 | -7 | 0 | 0 | -7
SMILES | D1 agonist | D1 PAM | TRHR PAM | TRHR agonist | D1 antagonist
CCC(=O)Nc1ccc(Br)c(Cl)c1 | 2 | 0 | 3 | 0 | -8
Cc1cccc(CSC(Nc2ccc(F)cc2)=C(C#N)C#N)c1 | 26 | -8 | -9 | 4 | -35*
CCSC1=NCCN1C(=O)Cc1ccc(-c2ccccc2)cc1 | 4 | -4 | 0 | 0 | -44*
COc1ccc(CCC(=O)N2CCCc3ccccc32)cc1 | -2 | -2 | 12 | 0 | -37*
CCCCN(C)S(=O)(=O)c1cc(Br)cc2c1N(C(=O)C1CC1)CC2 | 2 | 0 | 0 | 0 | -2
CCCCc1c(C)nc2c(-c3ccc(OC)cc3)c(C)[nH]n2c1=O | 42* | -3 | 0 | 0 | 2
COc1cc(C(=O)Nc2ccc3nc(N4CCOCC4)sc3c2)cc(OC)c1OC | 1 | 4 | 11 | 1 | -22
CN1CCN(C(=O)C2=C[C@@H](c3ccccc3)C[C@@H](OCCCCO)O2)CC1 | -2 | -4 | -1 | 0 | -3
OCCNC(=S)Nc1ccc2nsnc2c1 | 2 | -7 | -4 | 0 | -8
COc1ccccc1NC(=O)C1CCCN(S(=O)(=O)c2c(C)noc2C)C1 (stereo unspecified) | 5 | -3 | -1 | 0 | -10
COCc1cc(C)nc2sc3c(c12)NC(c1ccc(O)cc1)N(c1ccc(C)cc1)C3=O (stereo unspecified) | 0 | 4 | 17 | -1 | -3
Nc1ccc(NC(=O)NC2CCCCC2)cc1[N+](=O)[O-] | 1 | -3 | -12 | -3 | -77*
N#Cc1ccc(NC(=O)COC(=O)CSc2nnc(-c3ccc(Cl)cc3)o2)cc1 | 10 | -7 | -9 | 0 | -37*
CCOC(=O)C(NC(=O)Nc1ccc(C(N)=O)cc1)(c1ccccc1)C(F)(F)F (stereo unspecified) | 4 | -7 | 4 | 0 | -1
CCOc1ccccc1NC(=O)NC1CCCc2ccccc21 (stereo unspecified) | 0 | -2 | -3 | -1 | -33*
O=C(CSC1=NC(=O)C(c2ccccc2)C(=O)N1)Nc1cccc(Cl)c1 (stereo unspecified) | 1 | -10 | -1 | 0 | -33*
Fc1ccc(NC(=S)N2CCCN(c3ccc(C(F)(F)F)cn3)CC2)c(F)c1 | 17 | -7 | 2 | 1 | -54*
COCCN1CCN(C(=O)C2CCC(=O)N(Cc3ccccc3F)C2)CC1 (stereo unspecified) | 1 | -8 | -5 | 0 | 5
CCc1nn(CC(=O)N2CCC(C(N)=O)CC2)c(=O)c2cc3occc3n12 | 3 | 1 | -3 | 1 | 22
CCCCC(=NCCc1c(C)[nH]c2ccc(OC)cc12)C1=C(O)CC(c2ccccc2)CC1=O (stereo unspecified) | 6 | 10 | -7 | -1 | -34*
O=C(Cc1ccccc1)N1CCN(C(=O)c2ccco2)CC1 | -1 | -5 | 2 | 1 | 9
COc1ccc(NC2=NCC(Cc3ccc(Br)cc3)S2)cc1 (stereo unspecified) | 32* | -5 | 5 | 0 | 3
COc1ccc(CNC(=O)c2ccc(CS(=O)(=O)c3ccccc3C)o2)cc1 | 3 | 3 | 0 | 0 | 0
O=S(=O)(NCC(c1cccnc1)N1CCN(c2ccc(F)cc2)CC1)c1ccc(F)cc1 (stereo unspecified) | -2 | -6 | -2 | 0 | -23
